The nature of assay [1]: qHTS assay for small molecules that induce genotoxicity in human embryonic kidney cells expressing luciferase-tagged ATAD5 (AID 651632). Also: nearly all actives have a fitted effect of over 15% in size. Summed up: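 Reporter cells (HEK293T) express luciferase-tagged ATAD5, a protein that accumulates after DNA damage. Treat 16 hr at 37C/5% CO2, add Amplite, wait 30 min at RT, and read luminescence.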
For orientation: qHTS replaces the single test concentration by a dilution series.

Assay [2] can be described thus: qHTS assay for small molecule agonists of the p53 signaling pathway - cell viability (AID 651633; calls by dose curve; also: nearly all actives have a fitted effect of over 30% in size; also: potency is read from the fitted curve at half-maximal effect). An outline of the steps: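 p53RE-bla cells were treated with compound for 16 hours at 37 C. Cytotoxicity was then measured as CellTiter-Glo luminescence after 30 min at room temperature.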
A short description of assay [3]: qHTS assay for small molecules that induce genotoxicity in human embryonic kidney cells expressing luciferase-tagged ATAD5 - cell viability (AID 651634; calls by dose curve; also: nearly all actives have a fitted effect of over 25% in size). Summed up:
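Seeding of 2,000 HEK293T ATAD5-luciferase cells per well preceded pin-tool compound transfer. Plates sat 15.5 hr at 37C under 5% CO2, then fluorescence was read after 30 min with CellTiter-Fluor.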

Assay [4] can be described thus: qHTS assay to test for compound auto fluorescence at 590 nm (red) in HepG2 cells (AID 720674). Summed up: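 Fluorescence at 590 nm emission following 540 nm excitation was recorded from HepG2 wells one hour after compound transfer, with DMSO-only wells as vehicle and Rose Bengal sodium equivalency as the scale.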
Assay [5] can be described thus: qHTS assay to test for compound auto fluorescence at 535 nm (green) in HepG2 cells (AID 720675).
A short description of assay [6]: qHTS assay to test for compound auto fluorescence at 460 nm (blue) in HEK293 cells (AID 720678). An outline of the steps: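 HEK293, 2,000 cells/well, 10% dialyzed FBS; attach 4-5 hr 37C; pin compound or DMSO; o/n 37C/5% CO2; fluorescence 405/460 nm; triamterene-equivalent units.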
Assay [7] is described as follows: qHTS assay to test for compound auto fluorescence at 535 nm (green) in HEK293 cells (AID 720680).
Assay [8] in a line: qHTS assay to test for compound auto fluorescence at 460 nm (blue) in HEK293 cell free culture (AID 720681). Summed up: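 Compounds were added to cell-free DMEM with 10% FBS and fluorescence read directly. The blue channel used 405 nm excitation and 460 nm emission, with triamterene as the reference fluorophore.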
Assay [9] in a line: qHTS assay to test for compound auto fluorescence at 535 nm (green) in HEK293 cell free culture (AID 720682). An outline of the steps: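 Green-label autofluorescence (485 nm excitation, 535 nm emission) measured on compound added to cell-free culture medium (DMEM, 10% FBS). Output is expressed relative to fluorescein.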
The nature of assay [10]: qHTS assay to test for compound auto fluorescence at 590 nm (red) in HEK293 cell free culture (AID 720683). An outline of the steps:
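Cell-free wells of DMEM with 10% FBS received compound, and intrinsic fluorescence was read at excitation/emission 540/590 nm. Values expressed as equivalence to Rose Bengal sodium.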

Assay [11] can be described thus: qHTS assay to test for compound auto fluorescence at 590 nm (red) in HepG2 cell free culture (AID 720684). Summed up: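 Compounds are added to culture medium (MEM, 10% FBS) lacking cells, then fluorescence is read at excitation 540 nm, emission 590 nm, with Rose Bengal sodium as the equivalency standard.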
Assay [12] can be described thus: qHTS assay to test for compound auto fluorescence at 460 nm (blue) in HepG2 cell free culture (AID 720685). An outline of the steps: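 Compound (23 nL) or DMSO pinned into cell-free MEM with 10% FBS; blue fluorescence read at 405/460 nm excitation/emission, expressed as auto-fluorescence equivalency to triamterene.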
The nature of assay [13]: qHTS assay to test for compound auto fluorescence at 535 nm (green) in HepG2 cell free culture (AID 720686).
Assay [14] in a line: qHTS assay to test for compound auto fluorescence at 460 nm (blue) in HepG2 cells (AID 720687). Summed up: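 HepG2 cells in MEM with 10% FBS, attached overnight at 37 C, were exposed to compound or DMSO for 1 hr at 37 C, 5% CO2. Blue fluorescence was read at 405/460 nm, with triamterene as reference fluorophore.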
Assay [15] can be described thus: qHTS assay for small molecule disruptors of the mitochondrial membrane potential - cell viability (AID 720634; calls by dose curve; also: nearly all actives have a fitted effect of over 20% in size; also: potency is read from the fitted curve at half-maximal effect). Summed up: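 Measuring cytotoxicity alongside mitochondrial potential, the screen quantified ATP by luminescence in HepG2 cells after 1 hr compound incubation and a 30 min room-temperature CellTiter-Glo step.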
Assay [16] is described as follows: qHTS assay for small molecule disruptors of the mitochondrial membrane potential (AID 720635). Also: potency is read from the fitted curve at half-maximal effect. An outline of the steps: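 HepG2 cells exposed to compound 1 hr at 37C, then Mito-MPS dye 30 min. Ratio read of aggregate (540/590 nm) versus monomer (490/535 nm) fluorescence.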
Assay [17] concerns the target Glucocorticoid receptor (Homo sapiens) (UniProt P04150). Put plainly: qHTS assay to identify small molecule agonists of the glucocorticoid receptor (GR) signaling pathway (AID 720691; active = well fitted activation curve with a large enough effect in the signal ratio in the repeat runs, not every such curve was filed as active; the % refers to the signal ratio). The following applies: GR-bla HeLa, beta-lactamase reporter ratio, 18 h; activation: at 62.4 µM (top of the series). Summed up: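 Reporter read-out: fluorescence intensity following 2 h room-temperature LiveBLAzer B/G FRET substrate loading. Prior step: GR-bla HeLa cells held 4 h, then treated 18 h at 37 C.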

Assay [18] shares this target. Put plainly: qHTS assay to identify small molecule antagonists of the glucocorticoid receptor (GR) signaling pathway (AID 720692; active = well fitted inhibition curve with a large enough effect in the signal ratio in the repeat runs, not every such curve was filed as active; the % refers to the signal ratio; also: potency is read from the fitted curve at half-maximal effect). Summed up:
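Dexamethasone (5 nM final) stimulated a stably integrated GRE-beta-lactamase reporter in HeLa cells during 18 h co-incubation with compounds; signal was quantified as fluorescence intensity of B/G FRET substrate after 2 h.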

A short description of assay [19]: qHTS assay to test for compound auto fluorescence at 590 nm (red) in HEK293 cells (AID 720679). Summed up:
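Intensity at 540nm excitation and 590nm emission is reported as Rose Bengal sodium-equivalent autofluorescence. Measurements followed overnight exposure (37C, 5% CO2) of HEK293 cells, 2,000 per well, to 23 nL compound.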

Each structure is given as a SMILES string. Values joined by “and” are separate entries in the source; they are usually repeats but may differ in a detail not shown here. Equal values may be shown once. Values without a mark were called inactive. Records with an inconclusive call do not appear. Active and inactive are the calls of the source. Unless noted, calls follow the shape of the dose curve; as a rule, active = well fitted curve in the direction sought with a large enough effect in the repeat runs; inconclusive = weak or mixed curves; inactive = no such curve, though single readings can be large; an effect the other way counts as inactive or inconclusive.

Sequence of Glucocorticoid receptor (Homo sapiens) (P04150 whole entry, looked up): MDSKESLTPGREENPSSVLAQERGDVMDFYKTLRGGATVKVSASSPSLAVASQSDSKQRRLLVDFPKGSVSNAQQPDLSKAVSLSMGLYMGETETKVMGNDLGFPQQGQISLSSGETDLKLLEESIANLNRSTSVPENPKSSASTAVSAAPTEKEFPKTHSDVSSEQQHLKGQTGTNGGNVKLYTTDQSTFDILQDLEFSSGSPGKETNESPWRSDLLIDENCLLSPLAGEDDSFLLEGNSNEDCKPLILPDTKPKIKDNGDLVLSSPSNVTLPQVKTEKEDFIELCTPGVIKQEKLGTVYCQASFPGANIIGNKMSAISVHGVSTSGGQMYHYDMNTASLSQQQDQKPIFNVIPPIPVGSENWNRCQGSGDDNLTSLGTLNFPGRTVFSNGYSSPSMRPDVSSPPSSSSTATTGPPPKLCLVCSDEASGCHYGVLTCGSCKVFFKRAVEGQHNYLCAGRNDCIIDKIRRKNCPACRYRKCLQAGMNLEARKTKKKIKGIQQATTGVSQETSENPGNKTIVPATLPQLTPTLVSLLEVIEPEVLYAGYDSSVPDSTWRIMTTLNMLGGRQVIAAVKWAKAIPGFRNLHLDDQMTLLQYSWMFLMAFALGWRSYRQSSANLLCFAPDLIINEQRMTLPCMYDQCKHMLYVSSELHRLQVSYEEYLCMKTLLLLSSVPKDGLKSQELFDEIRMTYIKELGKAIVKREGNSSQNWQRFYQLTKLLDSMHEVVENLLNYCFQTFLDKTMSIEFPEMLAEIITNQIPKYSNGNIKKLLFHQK

As to `CC1=CCC2CC1C2(C)C` (stereo not given), the call in [1], in [4], in [5], in assay [6], in assay [7] and in [8] was inactive. Besides, the call in assay [9], in assay [10], in assay [11], in assay [12], in [13] and in [14] was inactive. Moreover, the Potency entry in assay [2] and in assay [3] was “inactive” in each case.

Turning to `CCCCC(CC)COC(=O)C(C#N)=C(c1ccccc1)c1ccccc1` (stereo not given), the molecule was called inactive in [1], in [4], in assay [5], in [6], in assay [7] and in [8]. The molecule was called inactive in assay [9], in assay [10], in [11], in assay [12] and in [14]. Moreover, the Potency result in assay [2], in assay [3], in [17] and in assay [18] was “inactive” in each case. Besides, the Potency in [15] was 15.4 µM (active); in assay [16], 27.3 µM (active).

For `OCc1cccnc1`, the Potency entry in [3] and in assay [15] was “inactive” in each case. For the same molecule, the molecule was called inactive in assay [4], in assay [5], in assay [6], in [19], in assay [7] and in assay [8]. In addition, the call in [9], in assay [10], in assay [11], in assay [13] and in assay [14] was inactive.

As to `O=[N+]([O-])c1ccc(/C=C/c2ccc([N+](=O)[O-])cc2S(=O)(=O)O)c(S(=O)(=O)O)c1`, the Potency entry in [2], in assay [3], in assay [15], in assay [17] and in assay [18] was “inactive” in each case. Also, the outcome in [4], in assay [5], in [6], in [19], in assay [7] and in assay [8] was inactive. Moreover, the result in [9], in assay [10], in [11], in assay [12] and in assay [13] was inactive.

With `C#C[C@]1(O)CC[C@H]2[C@@H]3CCC4=CC(=O)CC[C@@H]4[C@H]3CC[C@@]21C`, the outcome in [1], in [4], in [5], in [6], in [7] and in [8] was inactive. Further, the call in assay [9], in [10], in assay [11], in assay [12] and in [13] was inactive. Besides, the Potency result in assay [3], in assay [15], in assay [16] and in assay [17] was “inactive” in each case.

With `CC1=CC(=O)NS(=O)(=O)O1`, the Potency result in assay [2], in [3], in [15], in assay [17] and in assay [18] was “inactive” throughout. Besides, the molecule was called inactive in assay [4], in assay [5], in assay [6], in assay [19], in [7] and in assay [8]. Further, the molecule was classed as inactive in assay [9], in assay [10], in [11], in assay [13] and in assay [14].

For `CC[C@H](C)C(=O)O[C@H]1C[C@@H](C)C=C2C=C[C@H](C)[C@H](CC[C@@H]3C[C@@H](O)CC(=O)O3)[C@H]21`, the call in assay [1], in [4], in assay [5], in assay [6], in assay [19] and in [7] was inactive. Further, the molecule was called inactive in [8], in [9], in [10], in assay [11] and in assay [13]. Further, the Potency in assay [2] is 29.8 µM (active) and 69.6 µM (active); in assay [18] it was 21.3 µM (active). Also, the Potency result in assay [3] and in assay [15] was “inactive” in each case.

For the molecule `CC1CCC(C(C)C)C(O)C1` (stereo not given), the call in assay [1], in assay [4], in [5], in assay [6], in assay [19] and in assay [7] was inactive. In addition, the molecule was called inactive in assay [8], in assay [9], in assay [10], in assay [11], in assay [12] and in assay [13]. In addition, the molecule was classed as inactive in [14]. Also, the Potency result in [2], in assay [3] and in assay [15] was “inactive” in each case.

Take `O=C(O)CCCC[C@@H]1SC[C@@H]2NC(=O)N[C@@H]21`: the molecule was called inactive in assay [1], in assay [4], in assay [5], in assay [6], in [19] and in [7]. Further, the outcome in assay [8], in assay [9], in assay [10], in [11], in assay [12] and in assay [14] was inactive. For the same molecule, the Potency entry in assay [2], in assay [3], in assay [15], in [16], in assay [17] and in assay [18] was “inactive” in each case.

(Values after PubChem BioAssay (Tox21).)
